Screening results: PubChem BioAssay, National Center for Advancing Translational Sciences (NCATS)
MARV entry inh: inhibitors of Marburg virus binding or cell entry | Marburg virus pseudotyped entry inhibition, cell reporter | Potency, µM (top dose mostly 37.8 µM), for the others: at the top dose activity change, negative = inhibition, actives largely listed as inhibitors | 1.8% of 300,000 active | AID 540276; calls by dose curve; tested in HEK293 cells; further: potency means the concentration at half of the fitted maximal effect
HCMV antiviral: human cytomegalovirus inhibition. HFF cells, HCMV-luciferase reporter, 72 h; stronger effect = lower value. activity change, negative = inhibition, % at 57.5 µM. 4.5% of 410,000 active. AID 1259415; in the data active means activity change below about -60%; inconclusive means no clear call, values can overlap the other calls; inactive means above about -39%
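After 16 h attachment at 37C, HFF cells received test compound and HCMV-luciferase (1 PFU/cell); reporter luminescence read 72 h later, data normalized against buffer-only and known inhibitor Salinomycin.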
LASV entry inh: Lassa virus entry inhibition | Lassa virus pseudotype entry inhibition, cell reporter | Potency, µM (top dose mostly 37.9 µM), for the others: at the top dose activity change, negative = inhibition, usual class: inhibitors | 1.2% of 300,000 active | AID 540256; calls by dose curve; tested in HEK293 cells; further: potency means the concentration at half of the fitted maximal effect; nearly all actives have a fitted effect of over 50% in size
Vaccinia mCherry: vaccinia inhibition (mCherry reporter) | Vaccinia virus mCherry reporter infection, fluorescence | 0.63% of 310,000 active | Potency, µM (titrated, usually from 36.5 µM), for the others: at the top dose activity change, negative = inhibition, most hits filed as inhibitors | AID 720579; calls by dose curve; tested in A549 cells; further: potency means the concentration at half of the fitted maximal effect; nearly all actives have a fitted effect of over 35% in size
HCV inhibitor: inhibitors of hepatitis C virus infection. Huh7.5.1 HCVcc-Cre infection, luciferase reporter, 44 h. Potency, µM (highest dose often 41.8 µM), inactives show top-dose activity change, negative = inhibition, usual class: inhibitors. 3.4% of 340,000 active; active means well fitted inhibition curve with a large enough effect; inconclusive means small, poorly fitted or top-dose-only effect, or another doubt; inactive means no such curve, though single readings can be large or run the other way; further: potency means the concentration at half of the fitted maximal effect
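After 44 h co-culture of compound, cells and HCVcc-Cre (~0.5 moi), substrate is added for 15 min at room temperature and luciferase measured over 15 sec. Cells were seeded at 1,000/well and pre-cultured 4 h.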
VACV Venus inh: inhibitors of vaccinia virus (Venus reporter); Vaccinia virus Venus reporter expression, fluorescence; Potency, µM (doses to about 36.5 µM), for the others: at the top dose activity change, negative = inhibition, actives largely listed as inhibitors; 0.46% of 330,000 active; AID 720580; calls by dose curve; tested in A549 cells; further: potency means the concentration at half of the fitted maximal effect; nearly all actives have a fitted effect of over 30% in size
* marks the source's active call; other numbers are inactive results; [ ] = dose if it differs, or a comment. Only some compounds are listed: those with a hit (about 7.8% of all), similar ones and a draw of the others. On the % scale 0 is the no-effect control and ±100 the full control effect.

For S=C(Nc1ccc(Cl)cc1Cl)NC1CCN(Cc2ccccc2)CC1 the results were MARV entry inh inconclusive, HCMV antiviral inconclusive, LASV entry inh inconclusive, Vaccinia mCherry -9.3%, HCV inhibitor inconclusive and VACV Venus inh inconclusive.
Screening Cc1cc(C)c(S(=O)(=O)NCc2ccc3c(c2)cc(C)n3C)c(C)c1 returned HCMV antiviral -93.1*, Vaccinia mCherry 28.2%, HCV inhibitor inconclusive and VACV Venus inh 12.1%.
Screening CCOc1ccc(NC(=O)CSc2oc(-c3ccc(F)cc3)nc2S(=O)(=O)c2ccc(C)cc2)cc1 returned MARV entry inh -6.0%[46.1 µM], HCMV antiviral -4.3, LASV entry inh -17.0%[46.1 µM], Vaccinia mCherry inconclusive and VACV Venus inh inconclusive.
For CCCCC[C@H](C)N1C[C@H](COCc2ccccc2)Oc2cc(N3CC[C@H](O)C3)ccc2S1(=O)=O the results were HCMV antiviral -5.0, Vaccinia mCherry inactive and VACV Venus inh 2.7%.
For Oc1ccc(-c2cccnc2)cc1CNC1CN2CCC1CC2 (centres undefined) the results were Vaccinia mCherry -19.3% and VACV Venus inh -16.0%.
Cn1c(=S)[nH]c2cc(C(=O)N3CCN(C(=O)c4ccccc4)CC3)ccc2c1=O was read as Vaccinia mCherry -21.9% and VACV Venus inh -17.6%.
For COC(=O)c1cc2oc3ccccc3c2n1Cc1nc(-c2ccccc2Cl)oc1C the results were MARV entry inh 2.0%[46.1 µM], HCMV antiviral 11.9, Vaccinia mCherry -13.7% and VACV Venus inh -7.6%.
CC(C)C[C@@H](CN1CCC[C@@H]1CN1C(=S)NC[C@@H]1Cc1ccc(O)cc1)N1C[C@H](Cc2ccccc2)N(CCc2ccccc2)C1=S was read as Vaccinia mCherry -3.8% and VACV Venus inh -5.2%.
Cc1cc(C)c(C)c(OCCOCCN2CCN(C)CC2)c1 was read as MARV entry inh inconclusive, HCMV antiviral -1.0, LASV entry inh -27.2%, Vaccinia mCherry -8.0%, HCV inhibitor 3.98µM* and VACV Venus inh -9.8%.
CS(=O)(=O)NCCSc1nnnn1-c1ccccc1 was read as MARV entry inh inconclusive, HCMV antiviral 16.3, LASV entry inh 4.3%, HCV inhibitor -0.6% and VACV Venus inh -7.7%.
`Cc1cc(OCC(=O)NC2CC(C)(C)NC(C)(C)C2)c(C)cc1Br` gave MARV entry inh inconclusive, HCMV antiviral -39.2, LASV entry inh -11.4%, Vaccinia mCherry -26.5%, HCV inhibitor 10µM* and VACV Venus inh -16.3%.
Screening CCOC(=O)c1c(C)[nH]c(C)c1-c1ccccc1OC returned MARV entry inh inconclusive, HCMV antiviral 79.6, LASV entry inh -2.3%, HCV inhibitor 11.8% and VACV Venus inh inconclusive.
For O=C(NCCc1ccc(Cl)cc1)C1CCC(CNc2nc(=S)[nH]c3ccccc23)CC1 (centres undefined) the results were MARV entry inh inconclusive, HCMV antiviral -81.8*, LASV entry inh -15.0%, Vaccinia mCherry -3.8%, HCV inhibitor 11.2µM* and VACV Venus inh -1.6%.
CCOc1ccc(NC(=O)COc2ccc(C(=O)NCCc3ccccc3)cc2)cc1 was read as MARV entry inh -26.0%, HCMV antiviral -80.5*, LASV entry inh inconclusive, Vaccinia mCherry -12.6%, HCV inhibitor -13.5% and VACV Venus inh 2.0%.
`COc1ccc2c3c(cccc13)C(=O)N(O)C2=O` gave MARV entry inh -29.8%, HCMV antiviral -60.5*, LASV entry inh -23.0%, Vaccinia mCherry -24.1%, HCV inhibitor inconclusive and VACV Venus inh inconclusive.
Screening CCn1c(Oc2ccc(F)cc2F)nc2c1c(=O)n(C)c(=O)n2C returned MARV entry inh -2.0%[46.1 µM], HCMV antiviral -20.7, LASV entry inh 19.3%[46.1 µM], Vaccinia mCherry -1.3% and VACV Venus inh -0.5%.
CC1(C)CC2CC(C)(CN2S(=O)(=O)c2ccc(C(=O)Nc3ccc(Cl)c(S(=O)(=O)N4CCOCC4)c3)cc2)C1 (centres undefined) was read as MARV entry inh 3.55µM*, HCMV antiviral -98.5*, LASV entry inh inconclusive, Vaccinia mCherry -10.5%, HCV inhibitor inconclusive and VACV Venus inh -11.8%.
`Cc1cc(NC(=O)c2ccc(C)s2)n(-c2nc3ccccc3[nH]2)n1` gave MARV entry inh 10.2%, HCMV antiviral -74.3*, LASV entry inh 8.9%, Vaccinia mCherry -11.2%, HCV inhibitor inconclusive and VACV Venus inh inconclusive.
`Fc1ccc(-c2cn(-c3ccccc3)c3[n+]2CCS3)cc1` gave MARV entry inh 2.1%[46.1 µM], HCMV antiviral -25.3, LASV entry inh -27.5%[46.1 µM], Vaccinia mCherry inactive, HCV inhibitor inconclusive and VACV Venus inh -3.0%.
`Cc1cccc(OCC(=O)Nc2ccc3c(c2)N(C)C(=O)c2ccccc2S3)c1` gave HCMV antiviral 6.5, LASV entry inh inconclusive, Vaccinia mCherry -16.5%[7.34 µM] and VACV Venus inh -13.9%[7.34 µM].
For CC1=C(C(=O)Nc2ccccc2C)C(c2cccs2)n2nc(SCc3cc(C)ccc3C)nc2N1 (centres undefined) the results were HCMV antiviral 5.0, LASV entry inh -2.5%[46.1 µM], Vaccinia mCherry inconclusive and VACV Venus inh -24.4%.
COC(=O)c1ccc(OCC2c3cc(OC)c(OC)cc3CCN2C(=O)c2ccc(F)cc2)cc1 (centres undefined) was read as HCMV antiviral 17.3, LASV entry inh inconclusive, Vaccinia mCherry -8.6% and VACV Venus inh 2.5%.
For O=C(CCCCCn1c(=O)[nH]c2ccccc2c1=O)NCCCN1CCN(c2ccccc2F)CC1 the results were MARV entry inh inconclusive, HCMV antiviral 6.5, LASV entry inh -8.2%, Vaccinia mCherry inactive, HCV inhibitor 12.6µM* and VACV Venus inh -19.2%.
For COc1cccc(N2CCN(Cc3cc(=O)oc4cc(C)ccc34)CC2)c1 the results were MARV entry inh 3.0%[46.1 µM], HCMV antiviral 0.6, LASV entry inh -15.1%[46.1 µM], Vaccinia mCherry -4.4% and VACV Venus inh -10.8%.
Screening CN(CCc1ccccc1)C(=O)c1ccc(NC(=O)Cc2ccc(NC(=O)C3CCN(C(=O)C4CCCCC4)CC3)cc2)cc1 returned HCMV antiviral -60.4*, Vaccinia mCherry inconclusive, HCV inhibitor -24.2%[8.37 µM] and VACV Venus inh -22.7%.
For CCOC(=O)c1c(C)c(-c2ccccc2)n(CC(=O)NCCc2cccc(C)c2)c1C the results were MARV entry inh inconclusive, HCMV antiviral -3.3, Vaccinia mCherry -4.6% and VACV Venus inh -4.0%.
CN(C(=O)CCN1C(=O)/C(=C/c2ccc(F)cc2)SC1=S)C1CCS(=O)(=O)C1 (centres undefined) was read as HCMV antiviral 13.7, Vaccinia mCherry inconclusive and VACV Venus inh 11.2µM*.
Cc1ccc(CSc2nnc(SCC(=O)N/N=C/c3c(C)nn(-c4ccccc4)c3C)s2)cc1 was read as MARV entry inh inconclusive, HCMV antiviral -8.8, LASV entry inh 8.2µM*, Vaccinia mCherry -14.2%, HCV inhibitor inconclusive and VACV Venus inh -1.5%.
For CN1CCN(C(=O)c2ccc(S(=O)(=O)N(C)c3ccccc3)cc2)CC1 the results were HCMV antiviral -19.2, Vaccinia mCherry -2.3% and VACV Venus inh -0.3%.
